# Screens (PubChem)
# Rows were chosen to be rich in hits. Some 19% of all compounds tested hit in one or more screens of this group.
# Pf growth 48h = P. falciparum growth inhibition at 48 hours (one generation) | P. falciparum luciferase growth in erythrocytes, 48 h | Potency, µM (top dose mostly 28.7 µM), most hits filed as inhibitors | 5.9% of 310,000 active | AID 504832
#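 Luciferase-expressing parasites in RBCs, 2% Hct / 0.1% parasitemia final; RPMI 1640 + 0.5% Albumax; 37 C, 5% CO2, one generation; luminescence read-out, lower signal = inhibition.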
# SARS PLP yeast = blocks SARS-CoV papain-like protease in a yeast assay. S. cerevisiae expressing SARS-CoV PLpro, growth rescue. Potency, µM (doses to about 32.9 µM), usual class: activators. 0.19% of 330,000 active; calls by dose curve; also: nearly all actives have a fitted effect of over 55% in size
# AMA1 RON2 block = inhibitors of Plasmodium falciparum AMA1-RON2 interaction | 0.2% of 360,000 active | Potency, µM (top dose mostly 58.2 µM), usual class: inhibitors | AlphaScreen AMA1-biotinylated RON2 peptide binding; also: nearly all actives have a fitted effect of over 45% in size
#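 AMA1 (3D7) with his tag at 25 nM final met compounds first, then biotinylated RON2 peptide at 25 nM; detection used donor plus acceptor beads, 10 µg/mL apiece, read by AlphaScreen after 30 min at room temperature.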
# Shiga toxin inh = Shiga toxin inhibition | inhibition, % at 38.7 µM | 9.2% of 290,000 active | Vero cells, Shiga toxin protein synthesis inhibition reporter; in the data active = inhibition mostly above about 28%, no sharp cut-off; inactive = mostly below about 43%
# CHX counter = counter-screen for Shiga toxin inhibitors: cycloheximide protein synthesis inhibition. 12% of 300,000 active. max response, %. cell reporter, cycloheximide protein synthesis inhibition counterscreen; in the data active = max response mostly above about 13%, no sharp cut-off; inactive = mostly below about 14%; also: read at 38.3 µM for the half of the compounds with a filed dose
# Pf growth 96h = P. falciparum growth inhibition at 96 hours; Potency, µM (doses to about 28.7 µM), usual class: inhibitors; 6.9% of 320,000 active; P. falciparum luciferase reporter growth, 96 h; AID 504834
#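 Plates of compound plus infected erythrocytes (2% hematocrit, 0.05% parasitemia final) incubate 96 hours, 37 C, 5% CO2. Detection reagent added; reduced luminescence from the parasites' luciferase reporter flags inhibition.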
# Numbers stand for hits; 0 = inactive; ? = inconclusive; - = not tested or not shown; + = active, no number; ! = a repeat was not active; [ ] = remark or other dose. Unless noted, calls follow the shape of the dose curve; as a rule, active = well fitted curve in the direction sought with a large enough effect; inconclusive = small, poorly fitted or top-dose-only effect, or another doubt; inactive = no such curve, though single readings can be large; an effect the other way counts as inactive or inconclusive.
SMILES,Pf growth 48h,SARS PLP yeast,AMA1 RON2 block,Shiga toxin inh,CHX counter,Pf growth 96h
Nc1[nH]n(-c2ccccc2)c(=O)c1N=Nc1ccc2c(c1)OCO2,0,0,0,121.3,36.3,0
COc1ccc(-c2nc3nc(C)cc(C)n3n2)cc1,0,0,0,37,17,-
CC(C)c1ccc(NC(=O)CSc2nc3c(c(=O)[nH]2)CCC3)cc1,0,0,-,0,0,0
CCN(CC)c1ccc(C(=O)OCC(=O)N2CCCC2)cc1,0,0,0,59,29,0
CS(=O)(=O)c1ccc(Sc2nc3ccccc3s2)c([N+](=O)[O-])c1,13.1µM,0,0,0,0,?
CCc1nc2ccccc2n1CC(=O)Nc1cc(C)on1,0,0,0,0,0,4.7µM
CCc1ccccc1NC(=S)N(CCN(C)C)C(C)c1cccnc1 (stereo not given),0,0,0,0,0,?
CCOc1ccc(-c2nnc(N)o2)cc1,0,0,0,0,0,-
Cc1cc(C)nc(Nc2n[nH]c(-c3ccccc3C)n2)n1,0,0,0,100,42,?
O=C(Nc1nsc(-c2ccccc2)n1)c1ccc(F)cc1,0,0,0,73.5,32.1,?
C[C@@H]1CN([C@H](C)CO)C(=O)CCCn2cc(nn2)CO[C@H]1CN(C)S(=O)(=O)c1ccc(F)cc1,-,-,0,-,-,-
Cc1cccc2sc(N(CCCN(C)C)C(=O)CCc3ccccc3)nc12,?,0,?,0,0,1.9µM
C=CCn1c2ccccc2c(=O)c2cc(C#Cc3ccccn3)ccc21,?,0,0,-,-,2.08µM
c1cc2c3c(cccc3c1)NC1(CCC3(CC1)Nc1cccc4cccc(c14)N3)N2,9.28µM,0,?,0,0,6.57µM
COc1cccc(-c2nn(C)c3sc(C(=O)NCc4ccc(C)o4)cc23)c1,?,0,0,0,23,?
Cc1ccc(CC2CC(=O)N(CCc3ccccc3)C2=O)cc1 (stereo not given),0,0,0,0,19.4,13.1µM
CCOC(=O)Nc1ccc2c(c1)N(C(=O)CCN1CCOCC1)c1ccccc1S2,14.7µM!,0,0,0,0,?
CCc1ccc(C(=O)COC(=O)c2ccc(-c3nnc(-c4ccccc4)o3)cc2)cc1,0,0,0,0,0,0
C/C(=N\Nc1ccccn1)c1ccc(S(=O)(=O)NCc2ccco2)cc1,0,0,0,81,44,0
COc1ccccc1N1CCN(C(=O)c2c(-c3ccccc3Cl)noc2C)CC1,?,0,0,0,0,?
COC(=O)c1ccc(N/C=C/C(=O)c2ccc(OC)c(OC)c2)cc1,0,0,0,0,0,0
O=C(CSc1nc2ccccc2o1)Nc1nc(-c2ccccc2)cs1,0,0,0,111,72,0
C=CCOc1c(CNC2CCCC2)cc(Cl)cc1OC,?,0,0,0,0,0
Cc1csc(C(C)N(C)C(=O)c2ccc(OC3CCN(Cc4ccccn4)CC3)cc2)n1 (stereo not given),?,0,0,0,0,?
Cc1ccc(OCc2cc(C(=O)N(C)CC3CCOCC3)no2)cc1C,0,0,0,133,77,?
SMILES,Pf growth 48h,SARS PLP yeast,AMA1 RON2 block,Shiga toxin inh,CHX counter,Pf growth 96h
Cc1ccc(-c2nnc(-c3ccc4ccccc4c3)o2)cc1,-,-,0,-,-,-
Cc1ccc(C(=O)NC(NC(=O)c2ccc(C)cc2)C(Cl)Cl)cc1,?,0,0,0,0,?
CCN1C(=O)c2ccc(C(=O)Nc3ccc(O)cc3C)cc2C1=O,0,0,0,0,0,0
O=C(CI)Nc1cccc2cccnc12,-,-,-,0,0,-
O=C(CS(=O)(=O)c1ccc(F)cc1)Nc1nccs1,0,0,0,-,-,0
Cn1nc(-c2ccccc2)c(-c2nc(-c3cccc(Cl)c3)no2)c1Cl,-,0,0,0,0,0
O=C(NCc1ccccc1)c1ccc(NC(=O)C2CC2)cc1,-,-,0,-,-,-
COc1ccc([C@H]2C(C(=O)O)=C[C@@H](C(C)(C)C)N2S(=O)(=O)c2ccccc2)cc1,-,0,0,-,-,-
Cn1c(=O)n(CC(=O)N2CCC3(CC2)OCCO3)c(=O)c2ccccc21,0,0,0,0,0,1.7µM
CC(OC(=O)c1cccc(S(=O)(=O)N(C)C)c1)C(=O)NCC(=O)Nc1ccc(F)c(F)c1F (stereo not given),-,-,0[11.6 µM],-,-,-
CCOc1ccc(CN(C)CC(=O)Nc2ccc([N+](=O)[O-])cc2Cl)cc1,0,0,0,0,0,0
O=c1oc2cc(O)c(Cl)cc2c2ccccc12,0,0,0,0,0,0
CC1(C)Oc2ccc3ccc(=O)oc3c2-c2cnoc21,0,0,0,0,0,?
COc1cnc(-c2ccccn2)nc1N(C)C,4.1µM,0,0,0,0,2.3µM
Cc1ccc(/C(O)=C/c2nc3ccccc3oc2=O)cc1,0,0,0,67.5,31.7,0
COc1ccc(Cc2nc3ccc(C(=O)N4CCOCC4)cc3o2)cc1,0,0,0,+,67.9,?
COc1ccccc1CNc1ccc(N2CCOCC2)c(C(=O)O)c1,0,0,0,0,0,13µM
COc1ccccc1C(=O)COC(=O)c1cc(=O)[nH]c2ccccc12,0,0,0,-,-,0
O=C(COC(=O)/C=C/c1ccccc1[N+](=O)[O-])NNC(=O)c1ccc(F)cc1,0,0,0,-,-,0
CC1(NC(=O)Nc2cc([N+](=O)[O-])ccc2O)CCS(=O)(=O)C1 (stereo not given),0,0,0,-,-,0
NNc1nc(Nc2ccc([N+](=O)[O-])cc2)nc(N2CCCCCC2)n1,4.1µM,0,0,0,0,0
CCOc1ccc(NC(=O)c2cccc(NC(=O)c3ccccc3)c2)cc1,?,0,0,53.1,17.2,?
O=C(NCCC1=CCCCC1)c1cnccn1,0,0,0,0,20,-
CC(=O)Nc1ccc2c(c1)OCCOCCOc1cc(NC(C)=O)ccc1OCCOCCOCCO2,?,0,-,0,0,0
c1ccc2c(c1)CC(N1CCN(c3cccc4c3OCCO4)CC1)C2,-,-,-,0,0,-
SMILES,Pf growth 48h,SARS PLP yeast,AMA1 RON2 block,Shiga toxin inh,CHX counter,Pf growth 96h
O=C(N/N=C/c1ccccc1F)c1cccc(NC(=O)c2ccccc2Cl)c1,0,0,0,56,26,0
CC(NC(=O)[C@H](C)N1C(=O)N2CCc3c([nH]c4ccccc34)[C@@]2(C)C1=O)c1ccccc1 (stereo not given in full),?,0,?,0,0,0
Cc1cc(CNC(=O)CC2C(=O)NCCN2Cc2ccccc2C(F)(F)F)on1 (stereo not given),?,0,0,0,0,0
COC(=O)c1cccc(N(CC(=O)NC2CCCCC2)C(=O)CNC(=O)c2cccs2)c1,?,0,0,0,0,0
Cc1ccc(NCc2nnc(SCC(N)=O)n2CC2CCCO2)c(C)c1 (stereo not given),0,0,0,0,0,13µM
CCCNC(=O)C(Cc1ccccc1)NC(=O)c1ccc(C(C)(C)C)cc1 (stereo not given),?,0,0,-,-,?
COCCCN1C(=O)C(CC(=O)NC(c2ccccc2)c2ccccc2)CC(C(=O)N(C(C)C)C(C)C)=C1C (stereo not given),-,-,0,-,-,-
